This is a sample that favours compounds with a hit; in the whole collection about 2.4% have one here.
Cruzain inh noDet: inhibitors of Trypanosoma cruzi cruzain without detergent; P25779; purified cruzain, Z-FR-AMC fluorescence, no detergent; Potency, µM, inactives show max response, negative = inhibition, actives largely listed as inhibitors; 200,000 tested, 2.3% active;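 also: plate controls were enzyme without inhibitor for no effect and buffer without enzyme for full effect; nearly all actives have a fitted effect of over 40% in size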
Target sequence (P25779 123-467 limits assumed): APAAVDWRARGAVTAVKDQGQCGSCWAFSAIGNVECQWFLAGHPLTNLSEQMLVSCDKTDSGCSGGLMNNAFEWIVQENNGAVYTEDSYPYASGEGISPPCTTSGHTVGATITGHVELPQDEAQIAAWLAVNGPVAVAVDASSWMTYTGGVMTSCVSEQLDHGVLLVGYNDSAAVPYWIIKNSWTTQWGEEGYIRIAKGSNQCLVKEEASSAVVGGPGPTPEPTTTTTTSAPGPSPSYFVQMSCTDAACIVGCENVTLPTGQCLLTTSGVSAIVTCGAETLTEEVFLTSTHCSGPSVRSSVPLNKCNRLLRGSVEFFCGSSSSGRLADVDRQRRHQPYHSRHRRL
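Purified cruzain at 1.5 nM, pre-incubated 15 min with compound at room temperature in 100 mM sodium acetate pH 5.5, 5 mM DTT, 0.00005% Triton X-100. Reaction started with 2 uM Z-FR-AMC; AMC fluorescence increase over 60 s gives rate.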
Cruzain Triton: inhibitors of Trypanosoma cruzi cruzain with detergent; Potency, µM, for inactives: max response, negative = inhibition, usual class: inhibitors; purified cruzain, Z-FR-AMC fluorescence, 0.01% Triton; 200,000 tested, 0.43% active; P25779;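 also: plate controls were neutral wells for no effect and buffer without enzyme for full effect; nearly all actives have a fitted effect of over 40% in size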
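15 min RT preincubation of 1.5 nM cruzain with compound, then 2 uM Z-FR-AMC added; kinetic AMC fluorescence, 60 s delta. Triton X-100 0.01%, pH 5.5.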
* = called active by the depositor; ? = inconclusive. Calls follow the shape of the dose curve; as a rule, active = well fitted curve in the direction sought with a large enough effect; inconclusive = small, poorly fitted or top-dose-only effect, or another doubt; inactive = no such curve, though single readings can be large; an effect the other way counts as inactive or inconclusive. Potency is read from the fitted curve at half-maximal effect.

SMILES	Cruzain inh noDet	Cruzain Triton
Cc1nc(NC(=O)COC(=O)CCS(=O)(=O)c2ccccc2Cl)c(Cl)cc1Cl	-25.7%	22.4µM*
O=C(NNC(=O)c1ccccc1Br)c1cccc(Cl)c1	-3.7%	2.6%
COc1ccc(-c2cc(C(=O)Nc3cccc(C(C)=O)c3)no2)cc1OC	-10.2%	-1.5%
CC(/C=C1\N=C(SCc2ccccc2Cl)SC1=O)=C\c1ccccc1	25.1µM*	-4.8%
O=C(Nc1ccccc1C(=O)OCC(=O)N1CCc2ccccc2C1)c1ccco1	12.6µM*	-5.4%
Cc1cc(C(C)(C)C)c(OCCCN2CCOCC2)c(C(C)(C)C)c1	5.3%	1.7%
CC(=O)c1ccc(NC(=O)c2ccc(-c3nc(COc4ccc(C)cc4)c(C)o3)cc2)cc1	1µM*	-2.9%
CC(=O)NCCNc1nc(-c2cccc(NS(C)(=O)=O)c2)nc2ccccc12	-1.6%	-2.7%
c1cc2c3c(cccc3c1)NC1(CCCCCC1)N2	12.6µM*	-0.6%
CCCCCCC(=O)Nc1nc(C)c(-c2csc(Nc3ccc(Cl)cc3)n2)s1	?	4.5%
COc1cccc(-c2cncnc2Nc2ccc(F)cc2)c1	3.6%	7.1%
O=C1SC(SCc2ccccc2)=N/C1=C\c1ccco1	-4.5%	-7.0%
N=C(N)S[C@H]1c2ccccc2-c2cc([N+](=O)[O-])ccc21	-17.7%	1.6%
CC(C)C(=O)NC(c1ccco1)c1ccc2cccnc2c1O (stereo not drawn)	-8.1%	-0.1%
O=C(Cc1cc(=O)oc2cc(O)ccc12)NCC1CCC(C(=O)O)CC1 (stereo not drawn)	-87.4%	25.1µM*
Oc1ccc(CN2CCCc3ccccc32)c2cccnc12	25.1µM*	-5.7%
CCCCOc1ccc(N2C(=O)CC(N(CCc3ccccc3)C(=O)/C=C/C(=O)O)C2=O)cc1 (stereo not drawn)	?	-0.4%
O=C(O)CC(CC(=O)O)C(=O)O	-2.4%	2.2%
c1ccc2c(-n3ccnc3)nc(-c3ccoc3)nc2c1	-1.9%	-5.1%
N#CCc1c(C#N)c(N)nc(N2CCN(c3ccc(F)cc3)CC2)c1C#N	15.8µM*	-5.7%
Cc1ccc2c(c1)C(CCN)C(=O)N2Cc1ccccc1 (stereo not drawn)	8.0%	1.1%
COC(=O)C(Cc1ccccc1)NC(=O)C(CC(C)C)NC(=O)OC(C)(C)C (stereo not drawn)	31.6µM*	15.8µM*
CC(=O)N[C@H](Cc1ccc(O)cc1)C(=O)O	-1.4%	9.3%
Cc1c(C(=O)OCc2ccccc2)[nH]c2c1C(=O)CC(c1ccc(Cl)cc1)C2 (stereo not drawn)	7.94µM*	0.3%
CCOC(=O)c1cnc2cc(-c3ccc(Cl)cc3)nn2c1N	10µM*	8.5%
SMILES	Cruzain inh noDet	Cruzain Triton
O=C(Cc1sc(-c2ccccc2)nc1-c1ccccc1)Nc1ccc(Cl)cc1	?	5.6%
CCOc1cc2sc(N3CCC(C(=O)Nc4ccc(C(C)C)cc4)CC3)nc2cc1Br	-5.7%	-2.5%
Cc1ccc(S(=O)(=O)c2nnn3c2nc(NC(C)C)c2sccc23)cc1	14.5%	0.9%
CCCCCOC(=O)CSc1ncnc2c1sc1nc(N3CCOCC3)c3c(c12)CCCC3	10.8%	-0.7%
Cc1nc(NC(=S)NC(=O)COc2ccc(Cl)cc2)ccc1Br	?	0.5%
O=c1cc(CN2CCN(c3ccccc3)CC2)c2cc(O)c(-c3ccccc3)cc2o1	10µM*	-2.0%
COCCN1Cc2c(sc(C)c2C)N(C(=O)c2ccccc2)C1	6.8%	-4.1%
COc1cc(/C=C(\C#N)c2nc3ccccc3[nH]2)cc(Cl)c1OCc1ccccc1Cl	10µM*	0.4%
O=C(Nc1ccccc1)Nc1nnc(CSCc2ccccc2Cl)s1	?	-2.8%
CCc1ccc(NC(=O)c2ccc3c(O)c(S(=O)(=O)c4ccccc4)c(=O)[nH]c3c2)cc1	-9.9%	-4.0%
O=C(NCc1ccco1)c1ccc(Cn2c(=O)c3sccc3n(Cc3cccc(F)c3)c2=O)cc1	25.1µM*	5.4%
Oc1ccc(Cc2nccc3cc(O)c(O)cc23)cc1O	2.3%	-0.6%
Cc1cc(C)cc(N2C(=O)CS(=O)(=O)C23C(=O)N(Cc2ccc(F)cc2)c2ccc(C)cc23)c1 (stereo not drawn)	?	-4.6%
O=C(COC(=O)CNC(=O)c1cccc(F)c1)NCCC1=CCCCC1	12.6µM*	15.8µM*
Cc1c(N=C2NC(=O)/C(=C/c3cccc([N+](=O)[O-])c3)S2)c(=O)n(-c2ccccc2)n1C	11.8%	-3.0%
COc1ccc(-c2coc3cc4oc(=O)cc(-c5ccccc5)c4cc23)cc1F	10µM*	1.2%
O=C(NCCc1ccccc1)c1cc(-c2ccc(Cl)c(Cl)c2)on1	0.4%	-1.8%
CCOc1ccc(-c2cn3c(n2)sc2cc(C(=O)NCCCN4CCCCCC4)ccc23)cc1	2.8%	-1.8%
N=C(N)SCCN1CCCCC1	-1.8%	3.9%
Nc1ccc(-c2nc3c(Cl)c(N)ccc3[nH]2)cc1	31.6µM*	?
O=C(Nc1cnn(C23CC4CC(CC(C4)C2)C3)c1)c1cc(-c2ccccc2)on1	?	-7.1%
Cc1ccc(C)c(NC(=O)c2nc(S(C)(=O)=O)ncc2N(Cc2ccc(C(C)(C)C)cc2)Cc2ccco2)c1	7.94µM*	-3.2%
Cc1cccc(C)c1NC(=O)CS(=O)(=O)c1nc(-c2ccc(Cl)cc2)cn1-c1ccccc1	-3.6%	?
COc1ccc(S(=O)(=O)n2nc(C)c(S(=O)(=O)N3CCCCCC3)c2C)cc1C	6.3%	-1.7%
CC[C@H](Oc1ccc(Cl)cc1)C(=O)OC1C[C@H]2CC[C@@H](C1)N2C (stereo partly drawn)	9.4%	3.3%
SMILES	Cruzain inh noDet	Cruzain Triton
N[C@@H](CP(=O)(O)O)C(=O)O	6.3%	-3.4%
CCOC(=O)c1c(-c2ccc(OC)c(OC)c2)csc1NC(=O)c1ccc(C)cc1	4.9%	-1.6%
CCCn1c(CCNC(=O)c2cccs2)nc2ccccc21	15.2%	15.8µM*
CCOc1ccc(NC(=S)/C(=C(\[O-])c2ccc(C)c([N+](=O)[O-])c2)[n+]2ccccc2)cc1	25.1µM*	-5.9%
COc1ccc(CNC(=O)c2ccc3c(c2)N(Cc2cccc(Cl)c2)C(=O)c2ccccc2S3)c(OC)c1	12.6µM*	0.0%
Cc1sc2c(c1C)CN(C(C)(C)C)CN2C(=O)c1ccccc1	25.1µM*	-0.6%
CCN1CC=C2C(C#N)=C(N)C(C#N)(C#N)[C@H](c3cccc(OC)c3OC)[C@H]2C1	-12.9%	-9.7%
COc1ccc(Nc2ncc3c(n2)CCN(Cc2cccc(F)c2F)C3)c(OC)c1	-6.2%	0.8%
CCS(=O)(=O)n1nc(-c2ccccc2)nc1SC	-5.9%	2.4%
CCC(=O)Nc1ccc(Cl)c(NC(=O)C(C)C)c1	14.7%	6.1%
C=CCC(O)(C#Cc1ccccc1)c1ccccc1 (stereo not drawn)	13.8%	0.8%
O=C(O)/C=C(/C(=O)O)[C@]12CCN3CC4=CCO[C@@H]5CC(=O)N[C@@H]1C5[C@H]4C[C@H]32 (stereo partly drawn)	6.6%	-5.4%
C=C(C)C1Cc2c(ccc3c2OC2COc4cc(OC)c(OC)cc4C2C3=O)O1 (stereo not drawn)	?	-9.7%
O=C(N/N=C\c1ccc(CNS(=O)(=O)c2ccc(Cl)cc2)o1)C(=O)Nc1ccc(Oc2ccccc2)cc1	7.94µM*	-0.8%
Nc1nc2c(c(=O)[nH]1)N[C@H](CCNc1ccc(C(=O)O)cc1)CN2	3.2%	-3.7%

Screening results deposited in PubChem BioAssay by National Center for Advancing Translational Sciences (NCATS).
